Assay outcomes (PubChem)
This is a sample that favours compounds with a hit; in the whole collection about 2.5% have one here.
CCT modulator: modulators of cytosolic chaperonin (CCT/TRiC) activity; purified chaperonin ATPase assay, HTRF ADP detection, 30 min; activity change, % (no concentration beside the values), hits read low; hit rate 0.3% among 360,000; in the data active = activity change below about -30%; also: % is scaled to controls: 0 for no effect and ±100 for the full control effect
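We incubate TRiC, 40 or 20 nM final, with library compounds at 76 uM and 10 uM ATP for 30 min at 37 °C. ADP formed is detected with Transcreener HTRF reagents after 30 min at room temperature.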
pAkt inh: blocks phosphorylation of Akt; Neuro2A IGF-stimulated pAkt S473 HTRF, 20 min; active compounds read low; activity change, % for hits at 50 µM; hit rate 0.32% among 360,000; AID 651550; in the data active = activity change below about -80%; inconclusive = mostly about -51% to -80%; also: % is scaled to controls: 0 for no effect and ±100 for the full control effect
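Single-point screen (50 µM final compound) in Neuro2A cells stimulated 20 min with 6 nM IGF at 37 deg C. After lysis, Ser473-phosphorylated Akt read by HTRF (ex 330 nm, em 615/665 nm) as the 665/615 ratio.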
Mito fusion yeast: mitochondrial division inhibition or fusion activation. S. cerevisiae fusion-defective mutant growth rescue, CellTiterGlo 48 h. Potency, µM (highest dose often 46.1 µM), without a hit: top-dose growth rescue (activation), hits mostly activators. hit rate 0.23% among 320,000; also: potency is read from the fitted curve at half-maximal effect; % of control where 0% means no effect; nearly all actives have a fitted effect of over 45% in size
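Temperature-sensitive fusion-defective S. cerevisiae (e.g. fzo1-1, mgm1-5) were grown with compound in YPEG medium (3% ethanol, 3% glycerol) for 48 hours at 37C. Growth rescue was measured as viability by CellTiterGlo luminescence after 10 minutes at ambient.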
aSyn rescue: rescues yeast growth from alpha-synuclein toxicity | Yeast expressing alpha-synuclein, growth rescue, BacTiter-Glo, 24 h | Potency, µM (doses to about 46.1 µM), inactives show at the highest dose growth rescue (activation), usual class: activators | hit rate 0.14% among 370,000 | AID 652106; also: potency is read from the fitted curve at half-maximal effect; % of control where 0% means no effect; nearly all actives have a fitted effect of over 65% in size
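Galactose-induced alpha-syn yeast (OD600=0.02, raffinose-pregrown) + pinned cpd, 24 hr, 30 deg C; growth by BacTiter-Glo luminescence. Growth restoration scores as activation.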
TDP-43 yeast inh: rescues yeast growth from TDP-43 toxicity; TDP-43 expressing yeast growth rescue, BacTiter-Glo, 24 h; Potency, µM (top dose mostly 46.1 µM), inactives show top-dose growth rescue (activation), usual class: activators; hit rate 1.8% among 410,000; AID 652104; also: potency is read from the fitted curve at half-maximal effect; % of control where 0% means no effect; nearly all actives have a fitted effect of over 50% in size
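In this qHTS, compounds that restore growth of yeast expressing TDP-43 appear as activators. Cells (OD600=0.02, galactose medium, raffinose-pregrown) are incubated with compound 24 hr at 30 deg C and growth is quantified by BacTiter-Glo.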
Apoferritin bind: candidate novel general anesthetic via apoferritin binding. apoferritin/1-aminoanthracene competitive binding, fluorescence. hit rate 0.074% among 350,000. AID 485281. Potency, µM (titrated, usually from 77.5 µM), inactives show at the highest dose activity change, negative = displacement, hits mostly inhibitors; also: potency is read from the fitted curve at half-maximal effect; % is scaled to controls: 0 for no effect and ±100 for the full control effect; nearly all actives have a fitted effect of over 20% in size
Target sequence (P02791 2-175 limits assumed): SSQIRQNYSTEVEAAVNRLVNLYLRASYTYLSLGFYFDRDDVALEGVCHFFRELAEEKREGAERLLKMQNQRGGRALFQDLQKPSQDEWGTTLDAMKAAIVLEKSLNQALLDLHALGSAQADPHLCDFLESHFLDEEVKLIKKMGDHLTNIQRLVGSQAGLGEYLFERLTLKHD
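Horse-spleen apoferritin (10 uM) was mixed with 50% saturated 1-aminoanthracene in PBS, exposed to compounds for 10 min at room temperature, and read for fluorescence (ex 380 nm, em 535 nm). Competitive displacement was fitted with a four-parameter Hill equation.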
* marks the source's active call; other numbers are inactive results; i = inactive; u = inconclusive; x = no result shown; ! = not active in a repeat; [ ] = dose if it differs, or a comment. Unless noted, calls follow the shape of the dose curve; as a rule, active = well fitted curve in the direction sought with a large enough effect; inconclusive = small, poorly fitted or top-dose-only effect, or another doubt; inactive = no such curve, though single readings can be large; an effect the other way counts as inactive or inconclusive.

SMILES | CCT modulator | pAkt inh | Mito fusion yeast | aSyn rescue | TDP-43 yeast inh | Apoferritin bind
CC1CCCN(C(=O)COc2ccc(Nc3ccccc3)cc2)C1 (stereo not drawn) | 0 | i | -9% | 3% | u | 18µM*
CCOC(=O)C1=NNC(C(=O)c2ccc(Cl)cc2)C1c1ccc(OC)cc1 (stereo not drawn) | 0 | i | u | 23% | u | u
COc1cc(C(O)c2nc(-c3csc4ccccc34)cs2)ccc1F (stereo not drawn) | -2 | i | x | u | 20µM* | x
COC(=O)c1ccccc1NC(=O)c1cnn2c1NC(=C1CC1)C=C2C(F)F | x | x | x | -13% | x | x
CCc1cc(=O)oc2cc3occ(-c4ccc(OC)c(F)c4)c3cc12 | -4 | i | 16µM* | 11% | 5% | -7%
COc1ccccc1C(=O)NNC(=S)NC(=O)c1cc(OC)c(OC)c(OC)c1 | 2 | i | -1% | u | 10µM* | -10%
CCOC(=O)c1[nH]c2c(c1Cc1ccccc1C)C(=O)CC(c1ccccc1)C2 (stereo not drawn) | x | x | x | x | -3% | -15%
CCOC(=O)Cn1c(-c2cccnc2Cl)nc2cc(C)c(C)cc21 | -34* | i | -4% | -7% | -28% | -8%
CC1CCCC(NC(=O)COC(=O)c2cccs2)C1C (stereo not drawn) | -1 | i | 2% | 10% | 11µM* | x
Cc1ccc2occ(CC(=O)Nc3ccc(Cl)c(C(F)(F)F)c3)c2c1 | x | x | x | x | 27% | u
CCOc1cc(CNC(=O)Cn2ncn3c(cc4cc(F)ccc43)c2=O)cc(OCC)c1OCC | x | x | x | x | 19% | 3%
CC(=O)CSc1nnc2cc(C)c3cc(C)cc(C)c3n12 | x | x | x | x | 0% | 7%
CC1(C(=O)Nc2ccc(Cl)c(Cl)c2)CCN1Cc1ccccc1OC(F)F (stereo not drawn) | 0 | i | x | -36% | 22µM* | x
O=C1c2ccccc2C(=O)N1CCCCCCc1ccccc1 | 0 | i | 28% | -3% | 24% | x
CCCN(C(=O)c1sc2nc3n(c(=O)c2c1C)CCCC3)c1ccccc1C | x | x | x | x | 22% | 7%
COc1ccc(C(=O)/C(=C\c2ccco2)N2C=CC=CC2=C(C#N)C#N)cc1 | 0 | i | -18% | 4% | u | u
Nc1ccccc1N1CCN(C(=O)c2ccccc2)CC1 | -3 | -103%* | 0% | 2% | 8% | 0%
Cn1cc(CNC(=O)Nc2ccc3c(c2)OCO3)cn1 | -2 | -106%* | -1% | -1% | 9% | -1%
COC(=O)/C=C/c1cccc(N(Cc2ccc(-c3ccc(N(C)C)cc3)cc2)C(=O)C2CCCCC2)c1 | x | x | x | x | x | -6%
O=C(Cc1ccccc1)NCC(=O)OCC(=O)c1ccc2ccccc2c1 | x | x | x | -1% | x | x
CNc1nc(-c2ccccc2)nc(-c2ccccc2)c1C#N | 1 | u | 1% | 11% | -7% | -7%
CCOc1ccc(C(=O)CC(C(=O)O)N2CCCCC2)cc1 (stereo not drawn) | -2 | i | 1% | 1%[1.84 µM] | 35µM* | x
N/C(=N\OC(=O)/C=C/c1ccc(Br)cc1)c1ccccn1 | 4 | i | 12% | 1% | 18µM* | -7%
Cc1cccc(-c2csc(N)c2C(=O)OC(C)C)c1 | -2 | i | 13% | 8% | 13µM* | -2%
Cc1ccc2nc(NC(=O)c3ccccn3)sc2c1 | 1 | i | -7% | 7.1µM* | 10µM* | -11%
SMILES | CCT modulator | pAkt inh | Mito fusion yeast | aSyn rescue | TDP-43 yeast inh | Apoferritin bind
Cn1ncc(Cl)c1C(=O)N1CCN(c2ccccc2)CC1 | -1 | i | 3% | -1% | 11% | -4%
O=C(NNC(=O)c1ccc2ccccc2c1)c1ccc(Cl)c(Cl)c1 | -2 | i | x | -3% | -17% | x
CCNc1ccc(/C=C2\C=Cc3ccccc32)cc1 | x | x | x | 10% | x | x
CC(=O)c1ccc(C2C=CC(Oc3ccc(F)cc3C)C(CO)O2)cc1 (stereo not drawn) | x | x | x | x | x | -10%[15.3 µM]
Cc1ccnc(NC(=O)C2CCN(S(=O)(=O)c3ccc4ccccc4c3)CC2)c1 | -4 | i | 24% | 4% | 8% | x
O=C(Oc1c(Cl)cc(Cl)c2cccnc12)c1cccs1 | 0 | i | -1% | 13% | u | u
Cc1ccc(N2CCN(C(=O)C3CCCN(c4ncnc5c4nc4n5CCCCC4)C3)CC2)c(C)c1 (stereo not drawn) | 1 | i | 3% | 2% | 10% | -2%
COc1ccc(C2=CC(c3ccccc3Cl)n3nc(-c4ccc(C)cc4)nc3N2)cc1 (stereo not drawn) | x | x | x | x | 5% | 52%
COc1cc(OC)c(OC)cc1/C=C/c1nccc2ccccc12 | x | x | x | -17% | x | x
Cc1ccc(CC(=O)NO)cc1 | x | x | x | -10% | x | x
C(=Nc1ccc2ccccc2n1)c1cccnc1 | x | x | x | 0% | x | x
CC(Oc1ccccc1)C(=O)Nc1nc(-c2ccncc2)cs1 (stereo not drawn) | 1 | i | 3% | -4% | 11% | x
CN(C)c1ccc(/C=C2/CCc3ccccc32)cc1 | x | x | x | 0% | x | x
Cc1ccc(Nc2nc(NCc3ccco3)nc3nccnc23)c(C)c1 | x | x | x | -1% | x | x
COc1cccc(NC=C2C(=O)OC3(CCCCC3)OC2=O)c1 | 2 | i | -15% | 4% | 25µM* | -19%
CCOC(=O)Cn1c(=O)n(C2CCCCC2)c2nc(-c3ccc(C(C)C)cc3)nc(C(N)=O)c21 | x | x | x | 2% | 0% | -6%
O=C(Cn1nc(-c2ccccc2)ccc1=O)NCc1ccc(F)cc1Cl | x | x | x | x | 26% | 11µM*
N#Cc1sc(NCc2cccc(Cl)c2)nc1Cl | 1 | i | 27% | 19% | 14µM* | u
CCCn1c(SCC(=O)NCc2ccccc2)nnc1-c1ccncc1 | -2 | -115%* | 4% | -1% | -11% | -1%
COc1cc(/C=C2/C=Cc3ccccc32)ccc1N(C)C | x | x | x | 2% | x | x
O=C(C1CCN(S(=O)(=O)Cc2ccccc2)CC1)N1CCN(c2ccccc2F)CC1 | x | x | x | x | 0% | -5%
Cc1cccc(N2CCN(C(=O)c3[nH]c(C(F)(F)F)nc3-c3ccccc3)CC2)c1C | 1 | i | x | 9% | 0% | x
COc1ccc2ccn(S(=O)(=O)c3ccccc3)c2c1 | -1 | i | 5% | 0% | 20µM* | -6%
Cc1ccc(C2C=C(c3ccccc3OC(F)F)Nc3ncnn32)cc1 (stereo not drawn) | -3 | i | -8% | 12% | 13µM* | 377%
CN(C)CCNc1nccc(N2CCN(C)CC2)n1 | x | x | x | -6% | x | x
Cc1ccc2oc3nc(C)c(C(=O)Nc4cccc(C(F)(F)F)c4)cc3c(=O)c2c1 | -4 | -93%* | -2% | -6% | -17% | -12%
CN(C)c1ccc(C=NC2CCc3ccccc32)cc1 (stereo not drawn) | x | x | x | -6% | x | x
N#Cc1c2ccccc2nc2ccccc12 | 0 | i | 1% | u | 11µM* | 2%
